TSG101-PTAP inh: blocks PTAP/TSG101 interaction to inhibit HIV-1 budding | Fluorescence polarization, FITC-PTAP peptide / Tsg101 binding | Potency, µM (series often up to 115 µM), for inactives: top-dose activity change, negative = inhibition, most hits filed as inhibitors | 340,000 tested, under 10 active | AID 493005; active = well fitted inhibition curve with a large enough effect in the main read-out, with a control signal flat, not every such curve was filed as active; inconclusive = small, poorly fitted or top-dose-only effect, or effect the other way, or a change in a side signal; inactive = no such curve, though single readings can be large or run the other way; note: % of control where 0% means no effect
Target sequence (Q99816 whole entry, looked up): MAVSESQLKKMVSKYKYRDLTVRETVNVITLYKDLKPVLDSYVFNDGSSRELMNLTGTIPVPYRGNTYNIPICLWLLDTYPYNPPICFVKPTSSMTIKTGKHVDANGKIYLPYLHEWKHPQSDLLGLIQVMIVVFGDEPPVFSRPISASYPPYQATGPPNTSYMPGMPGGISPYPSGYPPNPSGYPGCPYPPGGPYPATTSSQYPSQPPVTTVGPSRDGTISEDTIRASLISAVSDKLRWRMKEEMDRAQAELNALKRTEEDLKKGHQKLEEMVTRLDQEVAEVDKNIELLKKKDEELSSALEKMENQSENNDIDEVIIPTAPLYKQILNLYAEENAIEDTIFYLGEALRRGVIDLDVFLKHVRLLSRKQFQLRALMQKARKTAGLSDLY
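Tsg101 binding domain (10 uM final) was mixed with compound and a FITC-labeled PTAP peptide (50 nM final) in HEPES pH 7.5 buffer with NaCl, Tween 20, EDTA and TCEP; fluorescence polarization was read after 20 min at r.t.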
PINK1 modulator: modulators of PINK1 expression. PINK1 immunofluorescence, high-content cytometry, 24 h. AID 624263. hit rate 0.2% among 410,000. Potency, µM (series often up to 76.6 µM), without a hit: top-dose activation (PINK1 increase), actives largely listed as activators; active = well fitted activation curve with a large enough effect; inconclusive = small, poorly fitted or top-dose-only effect; cell line not stated here; note: % of control where 0% means no effect; nearly all actives have a fitted effect of over 65% in size
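A stable cell line was treated with compounds at 5 concentrations for 24 hours, with CCCP as control. PINK1 levels and mitochondrial localization were measured by immunofluorescence with mitochondrial, cell and nuclear markers after fixation, read by laser-scanning cytometry.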
MCF10A rereplic: induces DNA re-replication in MCF 10a normal breast cells | MCF 10A DNA re-replication, Hoechst nuclear intensity, 48 h | Potency, µM (series often up to 46.1 µM), for inactives: at the highest dose activity, positive = re-replication, actives largely listed as activators | hit rate 2.9% among 350,000; note: % of control where 0% means no effect; nearly all actives have a fitted effect of over 50% in size
KB-3-1 tox: kills parental KB-3-1 adenocarcinoma cells; KB-3-1 viability, CellTiter-Glo ATP luminescence, 72 h; Potency, µM (titrated, usually from 46.1 µM), most hits filed as cytotoxic; hit rate 1.4% among 400,000; note: % is set by controls: 0 for no effect and ±100 for the full control effect; nearly all actives have a fitted effect of over 60% in size
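Cytotoxicity measured as CellTiter-Glo luminescence after 72 h at 37 C. Compound titrations were pinned onto drug-naive KB-3-1 parental adenocarcinoma cells grown in DMEM with 10% FBS, and normalized data fitted to concentration-response curves.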
SW480 rereplic: inducers of DNA re-replication in SW480 colon cancer cells. SW480 DNA re-replication, Hoechst DNA content imaging, 48 h. Potency, µM (titrated, usually from 46.1 µM), without a hit: top-dose re-replication activation, usual class: activators. hit rate 1.8% among 340,000. AID 624297; note: % of control where 0% means no effect; nearly all actives have a fitted effect of over 55% in size
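Cells (250 per well) received 23 nL compound or DMSO by pin tool and were kept 48 hr at 37 C, 5% CO2. Nuclei were then stained with Hoechst for 40 min and scanned for DNA content.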
KB-V1 MDR tox: KB-V1 MDR subline cytotoxicity; KB-V1 MDR cells viability, CellTiter-Glo, 72 h; hit rate 3.4% among 400,000; Potency, µM (top dose mostly 46.1 µM), actives largely listed as cytotoxic; AID 1347076; note: % is set by controls: 0 for no effect and ±100 for the full control effect; nearly all actives have a fitted effect of over 60% in size
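Readout: CellTiter-Glo luminescence, 10 min after addition. Cells: KB-V1 MDR subline, 72 h at 37 degrees C with compound. Analysis: corrected, normalized data fitted to concentration-effect curves.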
* = called active by the depositor; i = inactive; ? = inconclusive; nt = no result given; ! = not active in a repeat; [ ] = dose if it differs, or a comment. Hits are enriched below; roughly 6.8% of the tested compounds scored in any of these assays. Unless noted, calls come from the whole dose curve; as a rule, active = well fitted curve in the direction sought with a large enough effect; inconclusive = small, poorly fitted or top-dose-only effect, or another doubt; inactive = no such curve, though single readings can be large; an effect the other way counts as inactive or inconclusive. Potency is the fitted concentration of half-maximal effect.

SMILES	TSG101-PTAP inh	PINK1 modulator	MCF10A rereplic	KB-3-1 tox	SW480 rereplic	KB-V1 MDR tox
N#Cc1c(-c2ccccc2)c(-c2ccccc2)nn(CC(=O)NNC(=O)Nc2ccccc2)c1=O	-6%	5%	0.65µM*	5.8µM*	2.9µM*	i
CCCCCCCCCCCCCCCC[n+]1cccc(C(=O)N(CC)CC)c1	-2%	-2%	?	13µM*!	21µM*	i
COc1cccc(NC(=O)CN(C)C(=O)c2ccc3ccccc3c2)c1	-4%	-2%[38.3 µM]	-3%	i	-3%	21µM*
CCOCc1c(C(=O)Nc2cc(OCC)c(N3CCOCC3)cc2OCC)oc2ccccc12	1%	3%	-2%[9.22 µM]	i	?	i
CC#CC[N+](C)(C)CCCCCCCCCC	-1%	1%	0%	5.8µM*	21%	i
O=C(O)CCCN1C(=O)/C(=C/c2ccncc2)SC1=S	-4%	4%	27%	i	3%	i
COc1ccc(-c2csc(N3CCN(C(=O)c4ccccc4)CC3)n2)cc1	4%	34%[38.3 µM]	?	i	-6%	16µM*
CC(=O)Nc1sc(C)c(C)c1C(=O)OCC(=O)Nc1ccccc1	-6%	?	?	i	-27%	i
CCN(CC)CCN(C(=O)c1ccco1)c1nc2ccc(F)cc2s1	nt	5%	nt	nt	nt	nt
COc1cccc(C(=O)Nc2ccc(N3CCN(C(=O)c4cccs4)CC3)cc2)c1	-2%	7%	13µM*	5.2µM*	5.8µM*	2.3µM*
CCCNc1nc2c(c(=O)n(C)c(=O)n2C)n1CC(O)COc1ccccc1 (stereo not drawn)	nt	-1%	nt	i	nt	9.2µM*
Cn1c(-c2cccc(Br)c2)cnc1NCc1cccc(F)c1	nt	10%	nt	?	nt	i
O=c1cc(-c2cccc(F)c2)[nH]c2ccccc12	-2%	6%	1.3µM*	0.37µM*	1.3µM*	?
O=C(COc1ccc(F)cc1)OCc1cc(=O)n2nc(C3CC3)sc2n1	nt	2%	nt	i	nt	i
Cc1ccc(CNC(=O)c2cc3c(=O)n4ccccc4nc3n(Cc3ccco3)c2=N)cc1	-3%	1%	7.9µM*	i	16µM*	i
CCCCC/C=N/NC(=O)c1[nH]c2ccc([N+](=O)[O-])cc2c1C	-1%	-1%	?	i	-8%	i
CCCCN(C(=O)CSc1nc2ccccc2n1CC)C1CCS(=O)(=O)C1 (stereo not drawn)	-8%	0%	-3%	i	-2%	5.8µM*
CC(=O)NCCNC(=O)C1(C)Cc2c(-c3ccccc3)ccnc2O1 (stereo not drawn)	nt	1%	nt	i	nt	i
COC(C[C@@H]1O[C@H]1C(=O)[C@@H](C)OCc1ccccc1)OC	-4%	8%	?	?	23µM*	i
Cc1cc([N+](=O)[O-])cc(/C=N/n2c(C)nc3ccccc3c2=O)c1O	-6%	5%	16µM*	i	?	?
CN(CCCc1cnc[nH]1)C(=S)NCCCN(Cc1ccc(Cl)cc1)c1ccc(Br)cn1	nt	1%	nt	i	nt	?
COc1ccc(N(Cc2ccccc2)C(=O)CSc2nnc(Cn3nnc4ccccc43)o2)cc1	-4%	0%	?	?	?	8.2µM*
CCOC(=O)[C@]12CCCC=C1N(Cc1ccc(Cl)cc1Cl)C(=O)[C@H](CC(=O)NCCc1ccccc1OC)C2	nt	2%	nt	?	nt	?
Cc1ccc(N(C(C)C(=O)N2CCOCC2)S(C)(=O)=O)cc1C (stereo not drawn)	-6%	-1%	-13%	i	23µM*	i
CCOc1ccc(CCNC(=O)c2cn(C)c3ccc(S(=O)(=O)N4CCCCCC4)cc3c2=O)cc1OCC	nt	2%	nt	i	nt	i
SMILES	TSG101-PTAP inh	PINK1 modulator	MCF10A rereplic	KB-3-1 tox	SW480 rereplic	KB-V1 MDR tox
COc1ccc(C2C(C(C)=O)=C(O)C(=O)N2c2nccs2)c(OC)c1 (stereo not drawn)	-1%	0%	3%	i	21µM*	i
CSc1ccc(-c2sc(Nc3ccccc3)n[n+]2-c2ccccc2)cc1	0%	2%	?	i	-4%[9.22 µM]	i
CC1=NNC(=O)/C1=C\c1cn(-c2ccccc2)nc1-c1ccc(Cl)cc1	-3%	-2%	3.7µM*	26µM*	12µM*	16µM*
CCN(CC)C(=O)CSc1nc2ccccc2c(=O)n1CC1CCCCC1	-2%	1%	?	?	0%[9.22 µM]	i
COC(=O)c1cc(CNC(=O)c2cccc(C)c2)cc(NC(=O)c2ccncc2)c1	nt	0%	nt	nt	nt	nt
COc1cccc(/C=C/c2nc(C#N)c(N3CCC(C(N)=O)CC3)o2)c1	nt	0%	nt	i	nt	i
Cc1ccc(S(=O)(=O)CCSc2nc(C)cc(C(F)(F)F)c2C#N)cc1	?	1%	?	18µM*	?	13µM*
COc1ccc2c(c1)-c1nc(-n3ncc(C(=O)N(C)C(C)c4ccon4)c3C3CC3)ncc1CC2 (stereo not drawn)	nt	2%	nt	nt	nt	nt
COc1ccccc1NC(=O)CSC1=Nc2ccccc2C2=NC(CCC(=O)NCc3cccs3)C(=O)N12 (stereo not drawn)	nt	0%	nt	i	nt	i
COc1cc(/C=C/c2nc3ccccc3c(=O)[nH]2)ccc1OC(F)F	-3%	1%	-1%	i	0%	i
Cc1cc(C)c(NC(=O)Cn2c(=O)n(CCC(C)C)c(=O)c3cccnc32)c(C)c1	nt	1%	nt	i	nt	i
O=C(C[n+]1ccccc1Cl)c1cccc([N+](=O)[O-])c1	nt	nt	nt	i	nt	i
COc1ccc(Cc2nnc(NC(C)=O)s2)cc1	-1%	0%	14%	i	-17%	i
CCCCNc1oc(-c2cccs2)nc1S(=O)(=O)c1ccccc1	-5%	-5%[38.3 µM]	?	?	?	15µM*
COc1cc(C2c3c(-c4cc(C)cc(C)c4O)n[nH]c3C(=O)N2CCCO)cc(OC)c1OC (stereo not drawn)	-6%	1%	7%	i	-3%	i
COc1cc(O)sc1C=Nc1ccc(Cl)cc1Cl	-2%	0%	?	i	2%	21µM*
Cc1ccc(NC(=O)CSc2nc3ccccc3c(=O)n2CCCN2CCCCC2)cc1Cl	-2%	-3%	23µM*	i	-3%	?
Cc1csc(NC(=O)CCCC(=O)O)c1-c1nc2ccccc2s1	-2%	-1%	11%	i	15µM*	i
COC(=O)CCC[N+](C)(C)C	nt	nt	-3%	nt	2%	nt
O=C1OCC2=C1C(c1ccc(F)cc1)c1cc3c(cc1N2)OCCO3 (stereo not drawn)	-1%	4%	?	0.16µM*	0.1µM*	0.033µM*

Bioassay records (PubChem BioAssay)
